Assay outcomes as filed in PubChem BioAssay.
ClpP mod: qHTS Assay for Activators of ClpP | ATP-dependent Clp protease proteolytic subunit (Bacillus subtilis (strain 168)), P80244 | purified B. subtilis ClpP, FRET peptide cleavage, 20 min | Potency, µM (titrated, usually from 57.5 µM), for inactives: top-dose activity change, negative = active | 340,000 compounds, 1.9% hits | AID 651965, 2013; active means well fitted falling curve with a large enough effect; inconclusive means small, poorly fitted or top-dose-only effect; inactive means no such curve, though single readings can be large or run the other way; further: the source files actives as falling curves though it sought activators and does not explain the sign; nearly all actives have a fitted effect of over 65% in size
Target sequence (P80244 whole entry, looked up): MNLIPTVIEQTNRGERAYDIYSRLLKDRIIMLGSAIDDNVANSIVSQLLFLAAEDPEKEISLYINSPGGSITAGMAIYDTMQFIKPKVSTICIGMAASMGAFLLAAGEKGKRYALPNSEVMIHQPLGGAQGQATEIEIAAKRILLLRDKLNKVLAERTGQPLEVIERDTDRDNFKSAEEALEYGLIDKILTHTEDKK
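Buffer: 100 mM Tris/HCl pH8, 100 mM KCl, 0.05% low protease BSA, 2.5% glycerol, 0.01% Tween-20. ClpP 10 microg/mL final; 20 min RT; delta FRET normalized to ADEP and DMSO controls.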
TDP43 rescue: inhibitors of TDP-43 toxicity in yeast; TDP-43 expressing yeast growth rescue, BacTiter-Glo, 24 h; 410,000 compounds, 1.8% hits; Potency, µM (doses to about 46.1 µM), for the others: at the highest dose growth rescue (activation), actives largely listed as activators; AID 652104; further: % of control where 0% means no effect; nearly all actives have a fitted effect of over 50% in size
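Yeast expressing TDP-43 (pregrown in raffinose, seeded at OD600=0.02 in galactose medium) exposed to compounds 24 hr at 30 deg C. Growth read by BacTiter-Glo luminescence; rescue of toxicity appears as increased signal.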
FUS yeast rescue: FUS proteinopathy suppression in yeast; S. cerevisiae FUS-expressing, growth rescue, OD600, 24 h; AID 1347120; 390,000 compounds, 0.24% hits; Potency, µM (titrated, usually from 76.6 µM), actives largely listed as activators;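 further: plate controls were DMSO vehicle for no effect and reference control for full effect; nearly all actives have a fitted effect of over 55% in size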
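Yeast FUS proteinopathy model; galactose-induced FUS (2%), starting OD 0.005. Cpds in dilution series, 24hr, 30C, 99% humidity. Abs 600 nm growth. Pos ctrl CP55940 (top 92uM final); neg ctrl DMSO.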
aSyn rescue: alpha-synuclein toxicity inhibition in yeast; Yeast expressing alpha-synuclein, growth rescue, BacTiter-Glo, 24 h; Potency, µM (titrated, usually from 46.1 µM), inactives show top-dose growth rescue (activation), usual class: activators; 370,000 compounds, 0.14% hits; AID 652106; further: % of control where 0% means no effect; nearly all actives have a fitted effect of over 65% in size
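Screening used galactose-induced yeast with toxic alpha-synuclein levels, exposed to compound for 24 hr at 30 deg C. Cell growth, read with BacTiter-Glo luminescence, gave the measured signal.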
Abeta yeast res: restores growth of yeast expressing A-beta42 peptide. yeast expressing A-beta42, growth rescue, OD600, 48 h; response scale: 0% DMSO, 100% iron-clioquinol control. AID 1347071. Potency, µM (titrated, usually from 46.1 µM), actives largely listed as activators. 410,000 compounds, 0.063% hits; further: nearly all actives have a fitted effect of over 55% in size
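Yeast growth medium received pinned compounds, then yeast cells expressing toxic A-beta were added; plates incubated at 30 C for 48 hr. Growth read as absorbance at 600 nm, normalized to DMSO and equimolar FeCl3 plus clioquinol controls.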
Mm-Cpn inhibitor: inhibitors of Methanococcus maripaludis chaperonin TRiC (MmCpn); purified Mm-Cpn ATPase, ADP Transcreener TR-FRET; Potency, µM (series often up to 76.9 µM), inactives show top-dose activity, negative = inhibition, actives largely listed as inhibitors; 330,000 compounds, 0.031% hits; AID 504842; further: on the % scale 0 is the no-effect control and ±100 the full control effect; nearly all actives have a fitted effect of over 80% in size
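Measured: ADP formation by purified Mm-CPN. Conditions: 25 nM protein, 10 uM ATP, Tris pH 7.4 with Mg2+, K+ and DTT, 37°C for 30 min. Detection: Transcreener HTRF after 30 min at room temperature.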
* hit, by the source's call; i = inactive; ? = inconclusive; . = not tested or not shown. In the library only some 3.6% were active in any assay of this set; here they are far more common. Unless noted, the call rests on the fitted dose curve; in most records, active means well fitted curve in the direction sought with a large enough effect; inconclusive means small, poorly fitted or top-dose-only effect, or another doubt; inactive means no such curve, though single readings can be large; an effect the other way counts as inactive or inconclusive. Potency means the concentration at half of the fitted maximal effect.

SMILES | ClpP mod | TDP43 rescue | FUS yeast rescue | aSyn rescue | Abeta yeast res | Mm-Cpn inhibitor
CCOC(=O)c1cc(C#N)c(N2CCCC2)nc1-c1ccccc1 | 28µM* | 12% | i | -7% | i | -11%
O=C(Nc1cc(F)ccc1F)c1ccc(CN2CC(=O)N3CCCCC3C2=O)cc1 (centres undefined) | 3% | 8% | i | . | i | .
O=C(Nc1ccccc1Oc1ccccc1)c1ccccc1F | -3% | 13µM* | i | -8% | i | 1%
COC(=O)c1sc(Nc2ccccc2)nc1C | -5% | 13µM* | i | -13% | i | -4%
O=S(=O)(Nc1cccc(-c2cn3cccnc3n2)c1)c1ccc(-c2ccccc2)cc1 | 28µM* | 0% | ? | 9% | i | -2%
Cc1cccc2sc(NC(=O)C3CC3)nc12 | 28% | 11µM* | i | -23% | i | -2%
CCCCNC(=S)N1CCN(c2ccccc2Cl)CC1 | 0% | 13µM* | i | 2% | i | 3%
Cc1cccn2c(=O)c3cc(C(=O)NC(C)C)c(=N)n(Cc4ccncc4)c3nc12 | 5% | 5% | . | 2% | i | 0%
Cc1ccc(C)c(N2CCN(C(=O)CN3CCSc4ccc(S(=O)(=O)N(C)C)cc43)CC2)c1 | ? | 12% | i | ? | i | .
CCCCCN1CCCCC(NC(=O)C(C)(C)C)C1=O (centres undefined) | . | . | i | . | . | .
CCN(CC)C(=O)c1cc2c(=O)n3cccc(C)c3nc2n1C | 32µM* | 22% | i | 3% | i | 0%
CCOc1ccc(-c2csc(/C(C#N)=C/c3ccc(Br)cc3)n2)cc1 | -5% | 22% | i | . | i | .
O=C(NCCCc1ccccc1)O[C@@H]1CC[C@@]23CCCN2C(=O)CCC[C@H]3C1 | . | . | i | . | . | .
CCCCNc1c(-c2ccc(OC)c(SC3CCCCC3)c2)nc2cnccn12 | -26% | -23% | 32µM* | -44% | i | -3%
Cc1cc(C)cc(C(=O)Oc2cc(C)[nH]c(=O)c2[N+](=O)[O-])c1 | 1% | ? | i | 4% | . | -2%
Cc1nn2c(-c3cccc(NC(=O)c4ccccc4)c3)nnc2c2ccccc12 | ? | 1% | i | . | i | .
CN1C(=O)NC(c2ccccc2)C2=C1CN(c1cccc(C(F)(F)F)c1)C2=O (centres undefined) | 40µM* | -31% | ? | -2% | i | -1%
CN(c1ccc(Cl)cc1)c1cc(=O)n(C)c2ccccc12 | -2% | 16µM* | i | 4% | i | -10%
Nc1ccc(C#Cc2ccccc2)cc1 | -1% | 14µM* | i | 5% | i | -2%
Fc1cccc(Cc2c(-c3ccccc3)nc3c4ccccc4ccn23)c1 | 5% | 14µM* | i | -5% | i | .
O=C(CN1c2cccc3cccc(c23)S1(=O)=O)NCc1ccc2c(c1)OCO2 | -24% | -4% | i | 21% | i | -4%
Cc1nc(S(=O)(=O)c2cccc(Cl)c2)nc2c1CCC2 | 1% | 14µM* | . | ? | i | 0%
Cc1c(-c2ccccc2)[n+](=O)c(-c2ccco2)c(C)n1[O-] | 28µM* | 3% | i | -13% | i | 1%
Nc1nc(N)c2c(OCc3ccc(C(F)(F)F)cc3)cccc2n1 | 5% | . | . | ? | . | .
COc1ccc(CN[C@@H]2CC[C@@]34CCCN3C(=O)CCC[C@H]4C2)cc1 | . | . | i | . | . | .
O=C(CSCc1ccccc1Cl)N1CCN(c2ccc(F)cc2)CC1 | 1% | 14µM* | i | . | i | .
CCc1ccc(CN(C)C(=O)c2cc(COc3cncc(Cl)c3)on2)cc1 | -3% | 25% | i | 11% | i | .
COc1ccc(-c2cc(C#N)nc(NN)n2)cc1 | -2% | ? | i | -6% | i | 0%
